STK33 kin inh – blocks human STK33 kinase activity. Q9BYT3. ADP-Glo luminescence, MBP substrate. inhibition, % at 12.5 µM. 27,000 compounds, 0.44% hits; in the data active means inhibition above about 20%; inconclusive means no clear call, values can overlap the other calls
Target sequence (Q9BYT3 whole entry, looked up): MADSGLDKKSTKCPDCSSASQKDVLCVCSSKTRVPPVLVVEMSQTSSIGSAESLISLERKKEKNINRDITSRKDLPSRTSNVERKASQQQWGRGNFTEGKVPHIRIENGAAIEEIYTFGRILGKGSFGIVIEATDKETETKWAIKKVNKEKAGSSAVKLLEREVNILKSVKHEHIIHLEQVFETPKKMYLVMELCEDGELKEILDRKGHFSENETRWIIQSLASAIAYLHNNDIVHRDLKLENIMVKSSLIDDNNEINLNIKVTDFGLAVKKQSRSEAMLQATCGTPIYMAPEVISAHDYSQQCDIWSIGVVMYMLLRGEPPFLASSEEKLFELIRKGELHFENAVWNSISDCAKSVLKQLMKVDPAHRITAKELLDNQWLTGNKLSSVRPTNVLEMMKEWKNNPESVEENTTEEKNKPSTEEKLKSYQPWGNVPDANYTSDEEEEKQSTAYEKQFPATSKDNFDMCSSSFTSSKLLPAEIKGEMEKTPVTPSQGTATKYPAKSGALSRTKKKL
NOMO-1 viab – STK33 inhibitor candidate reducing NOMO-1 cell viability; NOMO-1 AML viability, CellTiter-Glo luminescence, 72 h; inhibition, % (concentration not given with the values); 37,000 compounds, 7.5% hits; AID 2330; in the data active means inhibition above about 80%; inconclusive means no clear call, values can overlap the other calls
PD-1 reverse act – reversal of PD-1 mediated T-cell inhibition. primary human CD4 T cells, PD-L1 beads, CellTiter-Glo 96 h. activation, % (test concentration not listed). 29,000 tested, under 10 active. AID 2316; call rule not given here;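 further: 0% = median vehicle wells and 100% = positive control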
Active calls of the source: *; ? = inconclusive; nt = no result shown. The full list was thinned out, with hits kept by preference.

SMILES | STK33 kin inh | NOMO-1 viab | PD-1 reverse act
CCc1c(O)cc(OC)c2c1O[C@H](C)CC2=O | 1 | -7 | 1
Cc1cc(Nc2ccc(F)cc2)nc(SCc2c(Cl)cccc2Cl)n1 | nt | 52 | -1
CC1CCc2c(sc3nc(SC(C)C(=O)Nc4ccccc4)nc(N)c23)C1 (stereo not drawn) | 3 | -8 | 0
Cc1ccc(S(=O)(=O)N(C)C[C@H]2OCCCC[C@@H](C)Oc3ccc(NS(=O)(=O)c4ccc(Cl)cc4)cc3C(=O)N([C@H](C)CO)C[C@@H]2C)cc1 | 3 | ? | nt
O=S(=O)(NCCNC/C=C/c1ccc(Br)cc1)c1cccc2cnccc12 | 79* | 58 | -3
COc1ccc(NC(=O)Nc2cccc3c2O[C@H](CN(C)C(=O)Nc2ccc(C(F)(F)F)cc2)[C@H](C)CN([C@H](C)CO)C3=O)cc1 | nt | 7 | -1
COc1ccc(-c2nc3ccc4ccccc4c3c3c2CCC3)cc1 | nt | -5 | 0
C[C@@H]1CCCCO[C@@H](CN(C)Cc2ccc(C(=O)Nc3ccccc3N)cc2)[C@@H](C)CN([C@H](C)CO)C(=O)c2cc(NC(=O)Nc3ccc(C(F)(F)F)cc3)ccc2O1 | nt | ? | -6
CN1CCN(CCn2c(-c3ccc(Br)cc3)cn3c4ccccc4nc23)CC1 | -10 | 34 | -3
C[C@@H]1CN([C@H](C)CO)C(=O)c2cccc(NC(=O)Nc3ccc(C(F)(F)F)cc3)c2O[C@H]1CN(C)Cc1ccccc1 | nt | 101* | -7
CC[C@]12CCCN3CCc4c(n(c5ccccc45)C(=O)C1)[C@@H]32 | -1 | 112* | 4
CCC1=Nc2ccc(Br)cc2C(c2ccccc2)N1CC(=O)NN (stereo not drawn) | nt | 15 | 0
O=C(CCN1CCN(CCO)CC1)N1c2ccccc2Sc2ccc(C(F)(F)F)cc21 | -1 | 17 | nt
CC(C)=CCc1c(O[C@@H]2O[C@H](CO)[C@@H](O)[C@H](O)[C@H]2O)cc(O)c2c1O[C@H](c1ccc(O)cc1)CC2=O | 12 | 25 | -1
COc1ccc(OC)c(NC(=O)Cc2c(OC)ccc3cc(Br)ccc23)c1 | 2 | 30 | nt
C[C@@H]1CN([C@H](C)CO)C(=O)c2cccc(NC(=O)c3cnccn3)c2O[C@@H]1CN(C)Cc1ccc(Cl)c(Cl)c1 | nt | 35 | -2
C[C@H]1CN([C@@H](C)CO)C(=O)Cc2cc(NS(=O)(=O)c3ccc(F)cc3)ccc2O[C@H]1CN(C)Cc1ccc(C(=O)Nc2ccccc2N)cc1 | nt | 140* | -1
O=C(CSc1nnc(-c2ccccc2)c(-c2ccccc2)n1)C1CC1 | 2 | 0 | -1
C[C@@H]1CN([C@H](C)CO)C(=O)c2cccc(NC(=O)Nc3ccccc3)c2O[C@@H]1CN(C)C(=O)Nc1cccc2ccccc12 | nt | 105* | 0
COc1ccc2oc(-c3cccc(NC(=O)COc4ccc(Cl)cc4)c3)nc2c1 | 5 | 18 | 1
C[C@H]1CN([C@@H](C)CO)C(=O)c2cccc(NC(=O)Nc3cccc4ccccc34)c2O[C@H]1CN(C)C(=O)Nc1ccc(C(F)(F)F)cc1 | nt | 109* | -6
C[C@@H]1CN([C@H](C)CO)C(=O)c2cccc(NC(=O)Nc3ccc4c(c3)OCO4)c2O[C@H]1CN(C)Cc1ccc2c(c1)OCO2 | nt | 101* | nt
O=C(COc1ccc(C(=O)Nc2cc(Cl)ccc2Cl)cc1)Nc1cccc2ccccc12 | -4 | 38 | -1
CC(CCc1ccccc1)N=c1c([N+](=O)[O-])nn(-c2ccccc2)n1O (stereo not drawn) | -3 | 18 | 1
O=C(CSc1n[nH]c(-c2ccc(Cl)cc2Cl)n1)Nc1cccc2ccccc12 | 2 | -5 | 1
SMILES | STK33 kin inh | NOMO-1 viab | PD-1 reverse act
O=C(NCC12CC3CC(CC(C3)C1)C2)c1ccccc1 | nt | 46 | -1
CC(C)S(=O)(=O)c1cscc1NC(=O)c1ccc(-c2cc(C(F)(F)F)nn2C)s1 | nt | ? | 1
C[C@@H]1CN([C@H](C)CO)C(=O)c2cc(NC(=O)Nc3ccc(C(F)(F)F)cc3)ccc2O[C@@H]1CN(C)Cc1ccc2c(c1)OCO2 | nt | 49 | 0
CC[C@]12CCCN3CCc4c(n(c5ccccc45)[C@@](O)(C(=O)OC)C1)[C@@H]32 | -12 | -1 | nt
C[C@@H]1CN([C@@H](C)CO)C(=O)c2cccc(NS(=O)(=O)c3ccc(Cl)cc3)c2O[C@@H]1CN(C)Cc1ccc(C(=O)O)cc1 | nt | -3 | 1
CSc1ccccc1NC(=O)C(C)n1nc([N+](=O)[O-])c(Br)c1C (stereo not drawn) | -2 | 37 | -2
CCOc1ccc(C2C3=C(CCCC3=O)NC3=C2C(=O)CCC3)cc1 | nt | 5 | 0
C[C@H](CO)N1C[C@H](C)[C@H](CN(C)Cc2ccc(-c3ccccc3)cc2)Oc2ccc(NC(=O)CCCCCC(=O)Nc3ccccc3N)cc2CC1=O | nt | 139* | -3
COc1ccc(OC)c(C(=O)c2coc3ccc(O)cc23)c1 | nt | 136* | 0
c1cn2c3c(n1)CCCc3c1cc(C3CCCCC3)ccc12 | nt | 123* | 0
CN1CCN(C(c2ccccc2)c2ccccc2)CC1 | 0 | 14 | 3
CC1(C)CC[C@]2(C(=O)O[C@@H]3O[C@H](CO)[C@@H](O)[C@H](O)[C@H]3O)CC[C@]3(C)C(=CCC4[C@@]5(C)CC[C@H](O[C@@H]6OC[C@H](O)[C@H](O)[C@H]6O[C@@H]6O[C@H](CO)[C@@H](O)[C@H](O)[C@H]6O[C@@H]6OC[C@H](O)[C@H](O)[C@H]6O)[C@@](C)(CO)C5CC[C@]43C)C2C1 (stereo partly drawn) | -3 | -11 | 0
Oc1ccc(/C=N/c2nccs2)cc1 | nt | -4 | -2
C[C@@H]1CN([C@H](C)CO)C(=O)c2cc(NC(=O)Nc3cccc4ccccc34)ccc2O[C@@H]1CN(C)Cc1ccc(C(=O)Nc2ccccc2N)cc1 | nt | 105* | -2
Cc1cccc(N(CC(=O)Nc2ccc(Cl)cc2)S(C)(=O)=O)c1C | 1 | 27 | -2
COc1ccc(C(=O)Oc2c(S(=O)(=O)c3ccccc3)c(C)nn2-c2ccccc2)cc1 | -3 | 116* | -1
Cc1ccc(N2C3=C(C(=O)CC(C)(C)C3)C(c3cccs3)C3=C2CC(C)(C)CC3=O)cc1C | -1 | 118* | -7
C[C@H]1CN([C@@H](C)CO)C(=O)c2cc(NC(=O)NC3CCCCC3)ccc2O[C@H]1CN(C)Cc1ccncc1 | -2 | 100* | 1
O=[N+]([O-])c1ccc(S(=O)(=O)NCCc2nc3ccccc3[nH]2)cc1 | 0 | nt | nt
C[C@H]1CN([C@@H](C)CO)C(=O)c2cc(NS(=O)(=O)c3ccc(Cl)cc3)ccc2O[C@@H]1CN(C)Cc1ccc(C(F)(F)F)cc1 | 5 | 111* | -6
Cn1c(SCC(=O)Nc2cccc(Br)c2)nnc1-c1cccs1 | 5 | -17 | 2
CC(Oc1ccccc1)C(=O)NCCN1CCOCC1 (stereo not drawn) | -4 | -9 | -1
COc1cc(S(=O)(=O)n2cnc3ccccc32)c(OC)cc1Cl | 4 | 84* | nt
CCOC(=O)c1c(CN(CC)CC)oc2ccc(OC)cc12 | nt | 8 | 0
O=C(NCCCO)C(=O)NCC1COc2ccccc2O1 (stereo not drawn) | -2 | -12 | 2
SMILES | STK33 kin inh | NOMO-1 viab | PD-1 reverse act
O=S(=O)(NCc1ccccn1)c1ccc(Cl)c(Cl)c1Cl | 1 | 5 | 0
Cc1cc(C)c(C#N)c(SCCS(=O)(=O)c2nc3ccccc3s2)n1 | 3 | 128* | -13
COc1ccc(OCC(=O)Nc2cc(-c3nc4ccccc4o3)ccc2C)cc1 | 3 | 22 | -1
O=C(Oc1ccc(N(Cc2cccs2)C2=NS(=O)(=O)c3ccccc32)cc1)c1ccccc1 | nt | 35 | 1
COC(=O)c1cccc(O)c1C(=O)c1c(O)cc(C)cc1O | -10 | 3 | -1
Cc1ccccc1-c1nnc(SCC(=O)Nc2ccc(N3CCOCC3)cc2)o1 | 1 | -4 | nt
